Laboratory results: PubChem BioAssay (EPA / NIEHS)
Records with an inconclusive call do not appear. Active and inactive are the calls of the source. Rule for the calls, unless noted: active = hit-call score of the fitted dose curve at least 0.9, where 1 is the maximum; inconclusive = response in the unintended direction; inactive = score below 0.9.

Key:
[1] = ATG_TAL_CIS: Attagene CIS-FACTORIAL HepG2 Assay for human TAL Basal Promoter (AID 2282966; active = hit-call score of the fitted dose curve at least 0.9, where 1 is the maximum; inactive = score below 0.9;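 note: background control endpoint measuring basal TAL promoter reporter mRNA not a specific factor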); conditions: HepG2 Attagene cis-factorial TAL promoter reporter; actives raise or lower the signal
Procedure, shortened: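 Basal-promoter background-control endpoint from a multiplexed HepG2 reporter panel. Cells were exposed 24 h, then reporter mRNA was read by RT-PCR/CE fluorescence and fitted in both directions relative to DMSO.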

[2] = ATG_TGFb_CIS: Attagene CIS-FACTORIAL HepG2 Assay for human Transforming Growth Factor (TGF) (AID 2282967; active = hit-call score of the fitted dose curve at least 0.9, where 1 is the maximum; inactive = score below 0.9); conditions: HepG2 Attagene CIS TGFb reporter, mRNA transcription; actives raise or lower the signal
Procedure, shortened: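 Cells were dosed for 24 hours, after which total RNA was reverse-transcribed and reporter sequences amplified, labeled and sized by capillary electrophoresis. Activity was fitted in both directions against DMSO.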

[3] = ATG_VDRE_CIS: Attagene CIS-FACTORIAL HepG2 Assay for human Vitamin D Receptor Element (VDRE) (AID 2282968; active = hit-call score of the fitted dose curve at least 0.9, where 1 is the maximum; inactive = score below 0.9); conditions: HepG2 VDRE cis-reporter transcription, actives raise or lower the signal
Procedure, shortened: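 Measures endogenous factor activity through cis-element-driven reporter transcripts in transiently transfected HepG2. Cells are treated 24 h; reporter mRNA is quantified by RT-PCR and capillary electrophoresis; fitting is bidirectional.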

[4] = biological target: Nuclear receptor subfamily 1 group I member 3 (Homo sapiens) (UniProt Q14994); experiment: ATG_CAR_TRANS: Attagene TRANS-FACTORIAL HepG2 Assay for human Constitutive Androstane Receptor (CAR) (AID 2282969); conditions: HepG2 Attagene TRANS-FACTORIAL CAR reporter;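 note: activators raise reporter mRNA above DMSO so AC50 marks induction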
Procedure, shortened: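 Signal is reporter mRNA induction relative to DMSO, measured 24 h after dosing by RT-PCR with fluorescent primer extension and capillary electrophoresis. Human HepG2 liver cells carried transiently transfected chimeric NR-Gal4/GAL4-UAS reporter constructs.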

[5] = biological target: Estrogen receptor (Homo sapiens) (UniProt P03372); experiment: ATG_ERa_TRANS: Attagene TRANS-FACTORIAL HepG2 Assay for human Estrogen Receptor alpha (ERa) (AID 2282970); conditions: HepG2 Attagene TRANS ERa GAL4 reporter, mRNA
Procedure, shortened: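 Gal4-fusion ERa transactivation, measured as reporter transcript level in transiently transfected HepG2 cells. Exposure 24 h; RT-PCR plus capillary electrophoresis with fluorescence detection.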

[6] = biological target: X-box-binding protein 1 (Homo sapiens) (UniProt P17861); experiment: ATG_Xbp1_CIS: Attagene CIS-FACTORIAL HepG2 Assay for human X-box Binding Protein 1 (XBP1) (AID 2282972; active = hit-call score of the fitted dose curve at least 0.9, where 1 is the maximum; inactive = score below 0.9); conditions: HepG2 XBP1 cis-element reporter, Attagene multiplex; actives raise or lower the signal
Procedure, shortened: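 Multiplexed cis-reporter readout in transfected HepG2 liver cells. Exposure lasted 24 hours. Activity in either direction was fitted against DMSO as negative control and baseline.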

[7] = biological target: Glucocorticoid receptor (Homo sapiens) (UniProt P04150); experiment: ATG_GR_TRANS: Attagene TRANS-FACTORIAL HepG2 Assay for human Glucocorticoid Receptor (GR) (AID 2282978); conditions: HepG2 Attagene TRANS GR reporter, mRNA transcription;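 note: activators score as hits since higher reporter transcript over DMSO is fitted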
Procedure, shortened: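 Reporter transcript levels, detected by fluorescence after RT-PCR and capillary electrophoresis, served as the endpoint. HepG2 cells bearing transfected GAL4-UAS reporters responsive to NR-GAL4 chimeras were incubated with compound 24 h; DMSO defined baseline.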

[8] = biological target: Oxysterols receptor LXR-beta (Homo sapiens) (UniProt P55055); experiment: ATG_LXRb_TRANS: Attagene TRANS-FACTORIAL HepG2 Assay for human Liver X Receptor beta (LXRb) (AID 2282981); conditions: HepG2 Attagene TRANS GAL4-LXRb reporter, mRNA
Procedure, shortened: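 After 24 h of chemical treatment, transfected HepG2 cells yield total RNA; reporter cDNA is PCR-amplified, FAM-labelled, HpaI-cut and run on capillary electrophoresis. Signal reflects chimeric LXRb-Gal4 activity on GAL4-UAS reporters.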

[9] = biological target: Hepatocyte nuclear factor 4-alpha (Homo sapiens) (UniProt P41235); experiment: ATG_HNF4a_TRANS: Attagene TRANS-FACTORIAL HepG2 Assay for human Hepatocyte Nuclear Factor 4 alpha (HNF4a) (AID 2282982); conditions: HepG2 HNF4a transactivation reporter, mRNA readout
Procedure, shortened: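 Multiplexed reporter assay: transfected HepG2, 24 h exposure, total RNA → oligo(dT) RT → PCR → 6-FAM extension → HpaI digest → CE fluorescence. DMSO = negative control.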

[10] = ATG_M_32_TRANS: Attagene TRANS-FACTORIAL HepG2 Assay for M32 Transcription Factor (Internal Marker) (AID 2282984); conditions: HepG2 Attagene TRANS M32 internal marker reporter
Procedure, shortened: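 Cell-based TRANS-format assay in HepG2: exogenous chimeric GAL4 reporter units transiently expressed, compounds applied 24 h. Reporter mRNA detected by RT-PCR plus capillary electrophoresis; this readout is an internal background marker.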

[11] = biological target: Nuclear receptor subfamily 4 group A member 2 (Homo sapiens) (UniProt P43354); experiment: ATG_NURR1_TRANS: Attagene TRANS-FACTORIAL HepG2 Assay for human Nuclear Receptor Related Protein 1 (NURR1) (AID 2282985); conditions: HepG2 Attagene TRANS reporter, mRNA readout
Procedure, shortened: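 Measures transcriptional activation by an exogenous NR-Gal4 chimera in transfected HepG2 liver cells. After 24 h, reporter RNA is reverse-transcribed, amplified and resolved by capillary electrophoresis; DMSO defines baseline.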

[12] = biological target: Transcriptional activator Myb (Homo sapiens) (UniProt P10242); experiment: ATG_Myb_CIS: Attagene CIS-FACTORIAL HepG2 Assay for human Myeloblastosis (Myb) Proto-Oncogene Transcription Factor (AID 2282986; active = hit-call score of the fitted dose curve at least 0.9, where 1 is the maximum; inactive = score below 0.9); conditions: HepG2 Attagene CIS-FACTORIAL Myb reporter transcription; actives raise or lower the signal
Procedure, shortened: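 Transiently transfected HepG2 cells, treated 24 h. Reporter mRNA quantified by RT-PCR/capillary electrophoresis; bidirectional fit relative to DMSO.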

[13] = biological target: Nuclear respiratory factor 1 (Homo sapiens) (UniProt Q16656); experiment: ATG_NRF1_CIS: Attagene CIS-FACTORIAL HepG2 Assay for human Nuclear Respiratory Factor 1 (NRF1) Orphan Gene (AID 2282987; active = hit-call score of the fitted dose curve at least 0.9, where 1 is the maximum; inactive = score below 0.9); conditions: HepG2 NRF1 cis-element reporter, Attagene multiplex; actives raise or lower the signal
Procedure, shortened: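 Cells (HepG2, transient MRTU transfection) are exposed to compound for 24 h, then RNA isolated and reporter mRNA amplified and fluorescently labelled. Fragments are separated by capillary electrophoresis; signal change is fitted bidirectionally relative to DMSO.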

[14] = biological target: Steroid hormone receptor ERR1 (Homo sapiens) (UniProt P11474); experiment: ATG_ERRa_TRANS: Attagene TRANS-FACTORIAL HepG2 Assay for human Estrogen-Related Receptor alpha (ERRa) (AID 2282971); conditions: HepG2 Attagene TRANS reporter, ERRa transactivation
Procedure, shortened: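 HepG2 cells transiently transfected with GAL4-UAS reporter units and chimeric NR-Gal4 constructs; after 24 hour compound incubation, reporter mRNA quantified by RT-PCR, fluorescent labelling and capillary electrophoresis, gain of signal versus DMSO.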

[15] = ATG_M_19_TRANS: Attagene TRANS-FACTORIAL HepG2 Assay for M19 Transcription Factor (Internal Marker) (AID 2282974); conditions: HepG2 Attagene TRANS-FACTORIAL M19 internal marker reporter
Procedure, shortened: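 Reporter mRNA induction was measured in transfected HepG2 cells 24 h after dosing. Endpoint fitted upward relative to DMSO and serves as a background control within the multiplexed TRANS panel.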

[16] = biological target: Estrogen-related receptor gamma (Homo sapiens) (UniProt P62508); experiment: ATG_ERRg_TRANS: Attagene TRANS-FACTORIAL HepG2 Assay for human Estrogen-Related Receptor gamma (ERRg) (AID 2282977); conditions: HepG2 Attagene TRANS reporter, ERRg transactivation;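 note: hits increase reporter signal over DMSO so potencies reflect activators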
Procedure, shortened: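 Readout: fluorescent reporter-mRNA fragments resolved by capillary electrophoresis after RT-PCR and HpaI cut. Cells: transiently transfected HepG2 carrying GAL4-UAS reporters driven by exogenous NR-Gal4 chimeras, dosed 24 h. Activity fitted upward relative to DMSO baseline.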

[17] = ATG_GAL4_TRANS: Attagene TRANS-FACTORIAL HepG2 Assay for GAL4 (Internal Marker) (AID 2282976); conditions: HepG2 Attagene TRANS GAL4 internal marker reporter
Procedure, shortened: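 Background-control readout: GAL4-UAS reporter transcript in transiently transfected HepG2 cells after 24 h compound exposure. Measured by RT-PCR, 6-FAM primer extension, HpaI digest and capillary electrophoresis; gain-of-signal fit versus DMSO.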

[18] = biological target: Bile acid receptor (Homo sapiens) (UniProt Q96RI1); experiment: ATG_FXR_TRANS: Attagene TRANS-FACTORIAL HepG2 Assay for Farnesoid X Receptor (FXR) (AID 2282979); conditions: HepG2 Attagene TRANS FXR-GAL4 reporter transcription;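 note: hits raise reporter mRNA above DMSO so AC50 marks FXR activation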
Procedure, shortened: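 HepG2 cells were transiently transfected with GAL4-UAS reporters driven by chimeric NR-Gal4 proteins and dosed for 24 h. Reporter mRNA was quantified by RT-PCR, fluorescent labelling, HpaI digestion and capillary electrophoresis, with gain of signal scored versus DMSO.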

[19] = biological target: Oxysterols receptor LXR-alpha (Homo sapiens) (UniProt Q13133); experiment: ATG_LXRa_TRANS: Attagene TRANS-FACTORIAL HepG2 Assay for human Liver X Receptor alpha (LXRa) (AID 2282980); conditions: HepG2 Attagene TRANS reporter, LXRa transactivation
Procedure, shortened: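 HepG2 cells transiently transfected with GAL4-UAS reporter units for chimeric NR-Gal4 proteins, exposed to chemicals for 24 h. Reporter mRNA quantified by RT-PCR and capillary electrophoresis; gain of signal fitted relative to DMSO.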

[20] = ATG_M_06_TRANS: Attagene TRANS-FACTORIAL HepG2 Assay for M06 Transcription Factor (Internal Marker) (AID 2282983); conditions: HepG2 Attagene TRANS M06 internal marker reporter
Procedure, shortened: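 mRNA levels of a reporter transcript, quantified as FAM fluorescence on capillary electrophoresis, served as readout. HepG2 cells expressing exogenous GAL4-chimera reporter constructs were exposed for 24 h. Gain of signal over DMSO was evaluated.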

Measured: AC50

Sequence of Oxysterols receptor LXR-beta (Homo sapiens) (P55055 whole entry, looked up, the tested form may be a part): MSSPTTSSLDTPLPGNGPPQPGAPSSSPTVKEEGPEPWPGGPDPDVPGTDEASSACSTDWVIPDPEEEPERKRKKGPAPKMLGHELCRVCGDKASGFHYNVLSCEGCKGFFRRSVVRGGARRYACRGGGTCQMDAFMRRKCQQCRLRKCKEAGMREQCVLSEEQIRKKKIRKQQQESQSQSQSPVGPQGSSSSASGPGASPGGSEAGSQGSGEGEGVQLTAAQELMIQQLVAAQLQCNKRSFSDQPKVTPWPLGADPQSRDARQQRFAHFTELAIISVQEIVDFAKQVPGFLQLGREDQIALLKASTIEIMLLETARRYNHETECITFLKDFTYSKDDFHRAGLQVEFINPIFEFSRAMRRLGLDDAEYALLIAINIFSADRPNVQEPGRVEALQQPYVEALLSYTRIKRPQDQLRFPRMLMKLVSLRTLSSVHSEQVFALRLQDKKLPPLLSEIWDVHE
Sequence of Hepatocyte nuclear factor 4-alpha (Homo sapiens) (P41235 whole entry, looked up): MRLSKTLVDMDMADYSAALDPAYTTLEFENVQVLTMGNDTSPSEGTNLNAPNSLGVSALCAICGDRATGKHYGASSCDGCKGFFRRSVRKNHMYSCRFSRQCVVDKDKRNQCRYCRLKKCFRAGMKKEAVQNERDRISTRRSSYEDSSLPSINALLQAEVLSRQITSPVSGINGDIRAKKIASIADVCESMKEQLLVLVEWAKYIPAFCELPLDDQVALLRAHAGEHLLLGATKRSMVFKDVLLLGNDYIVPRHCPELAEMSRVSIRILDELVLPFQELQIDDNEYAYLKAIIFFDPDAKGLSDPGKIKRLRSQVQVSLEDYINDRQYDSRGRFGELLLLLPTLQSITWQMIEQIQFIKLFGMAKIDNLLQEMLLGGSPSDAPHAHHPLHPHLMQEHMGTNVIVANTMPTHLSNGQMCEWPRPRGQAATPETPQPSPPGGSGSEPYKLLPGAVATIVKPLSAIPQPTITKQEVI
Sequence of Oxysterols receptor LXR-alpha (Homo sapiens) (Q13133 whole entry, looked up, the tested form may be a part): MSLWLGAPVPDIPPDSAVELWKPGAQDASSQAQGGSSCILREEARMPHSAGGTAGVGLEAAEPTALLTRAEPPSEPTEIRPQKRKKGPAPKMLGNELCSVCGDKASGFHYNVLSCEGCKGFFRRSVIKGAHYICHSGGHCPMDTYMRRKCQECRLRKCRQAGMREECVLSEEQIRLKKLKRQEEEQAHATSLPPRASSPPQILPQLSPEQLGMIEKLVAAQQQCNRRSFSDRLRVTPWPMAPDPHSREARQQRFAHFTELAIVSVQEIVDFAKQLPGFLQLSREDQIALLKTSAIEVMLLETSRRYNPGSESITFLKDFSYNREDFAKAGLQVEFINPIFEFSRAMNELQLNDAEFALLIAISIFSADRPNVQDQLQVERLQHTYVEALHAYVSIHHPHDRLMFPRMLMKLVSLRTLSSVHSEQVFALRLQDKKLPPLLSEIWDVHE
Sequence of X-box-binding protein 1 (Homo sapiens) (P17861 whole entry, looked up): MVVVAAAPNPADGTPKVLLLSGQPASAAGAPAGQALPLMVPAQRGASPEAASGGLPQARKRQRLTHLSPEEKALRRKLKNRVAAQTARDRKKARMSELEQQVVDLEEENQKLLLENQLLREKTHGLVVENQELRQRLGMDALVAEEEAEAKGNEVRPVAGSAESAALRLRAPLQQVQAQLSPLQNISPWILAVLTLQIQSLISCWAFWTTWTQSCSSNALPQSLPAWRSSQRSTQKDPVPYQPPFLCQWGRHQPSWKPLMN
Sequence of Estrogen receptor (Homo sapiens) (P03372 whole entry, looked up, the tested form may be a part): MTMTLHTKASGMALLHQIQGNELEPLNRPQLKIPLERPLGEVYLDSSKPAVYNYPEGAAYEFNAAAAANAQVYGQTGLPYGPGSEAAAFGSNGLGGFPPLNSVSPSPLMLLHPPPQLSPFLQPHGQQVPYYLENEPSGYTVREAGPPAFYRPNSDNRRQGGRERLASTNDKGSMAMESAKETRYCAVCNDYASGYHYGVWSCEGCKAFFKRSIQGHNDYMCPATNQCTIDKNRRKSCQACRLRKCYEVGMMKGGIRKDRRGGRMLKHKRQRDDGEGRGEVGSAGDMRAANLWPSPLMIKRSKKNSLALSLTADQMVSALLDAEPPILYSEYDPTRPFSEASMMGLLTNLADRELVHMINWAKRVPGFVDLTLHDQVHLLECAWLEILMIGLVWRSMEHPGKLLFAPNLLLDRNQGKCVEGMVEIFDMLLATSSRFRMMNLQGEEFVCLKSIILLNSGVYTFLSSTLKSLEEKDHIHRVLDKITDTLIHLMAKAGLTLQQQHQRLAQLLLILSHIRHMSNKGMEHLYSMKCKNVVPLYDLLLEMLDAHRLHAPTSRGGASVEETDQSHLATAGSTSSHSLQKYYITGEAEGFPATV
Sequence of Nuclear respiratory factor 1 (Homo sapiens) (Q16656 whole entry, looked up, the tested form may be a part): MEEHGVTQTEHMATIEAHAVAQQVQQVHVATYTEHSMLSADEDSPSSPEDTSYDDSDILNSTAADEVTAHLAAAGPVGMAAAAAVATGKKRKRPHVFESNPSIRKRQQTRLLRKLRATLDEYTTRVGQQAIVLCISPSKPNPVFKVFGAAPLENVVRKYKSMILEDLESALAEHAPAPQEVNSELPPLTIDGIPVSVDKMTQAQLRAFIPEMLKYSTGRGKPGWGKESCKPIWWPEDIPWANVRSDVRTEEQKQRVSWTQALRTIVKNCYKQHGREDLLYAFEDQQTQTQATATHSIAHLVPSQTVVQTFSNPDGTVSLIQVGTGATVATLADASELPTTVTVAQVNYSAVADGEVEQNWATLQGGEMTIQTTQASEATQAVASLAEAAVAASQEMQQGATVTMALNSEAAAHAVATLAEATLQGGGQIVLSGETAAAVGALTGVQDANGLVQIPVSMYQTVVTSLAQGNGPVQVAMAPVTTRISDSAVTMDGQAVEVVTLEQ
Sequence of Transcriptional activator Myb (Homo sapiens) (P10242 whole entry, looked up): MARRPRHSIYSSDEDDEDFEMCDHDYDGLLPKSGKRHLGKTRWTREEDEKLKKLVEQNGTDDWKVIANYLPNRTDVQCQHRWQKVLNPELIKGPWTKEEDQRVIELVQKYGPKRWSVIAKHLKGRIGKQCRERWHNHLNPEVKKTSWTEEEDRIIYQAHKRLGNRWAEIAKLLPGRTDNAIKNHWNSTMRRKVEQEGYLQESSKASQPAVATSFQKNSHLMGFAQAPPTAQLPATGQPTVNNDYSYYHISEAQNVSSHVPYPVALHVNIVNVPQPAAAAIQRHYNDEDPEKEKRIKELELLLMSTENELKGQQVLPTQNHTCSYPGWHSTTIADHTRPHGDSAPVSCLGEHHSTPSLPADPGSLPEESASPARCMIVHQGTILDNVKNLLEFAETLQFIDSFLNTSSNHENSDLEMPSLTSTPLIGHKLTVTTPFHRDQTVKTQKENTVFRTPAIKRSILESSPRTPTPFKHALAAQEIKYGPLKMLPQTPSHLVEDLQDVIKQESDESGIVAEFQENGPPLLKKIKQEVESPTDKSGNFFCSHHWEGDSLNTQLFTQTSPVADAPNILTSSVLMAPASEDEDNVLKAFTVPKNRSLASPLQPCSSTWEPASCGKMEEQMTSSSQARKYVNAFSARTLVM
Sequence of Bile acid receptor (Homo sapiens) (Q96RI1 whole entry, looked up, the tested form may be a part): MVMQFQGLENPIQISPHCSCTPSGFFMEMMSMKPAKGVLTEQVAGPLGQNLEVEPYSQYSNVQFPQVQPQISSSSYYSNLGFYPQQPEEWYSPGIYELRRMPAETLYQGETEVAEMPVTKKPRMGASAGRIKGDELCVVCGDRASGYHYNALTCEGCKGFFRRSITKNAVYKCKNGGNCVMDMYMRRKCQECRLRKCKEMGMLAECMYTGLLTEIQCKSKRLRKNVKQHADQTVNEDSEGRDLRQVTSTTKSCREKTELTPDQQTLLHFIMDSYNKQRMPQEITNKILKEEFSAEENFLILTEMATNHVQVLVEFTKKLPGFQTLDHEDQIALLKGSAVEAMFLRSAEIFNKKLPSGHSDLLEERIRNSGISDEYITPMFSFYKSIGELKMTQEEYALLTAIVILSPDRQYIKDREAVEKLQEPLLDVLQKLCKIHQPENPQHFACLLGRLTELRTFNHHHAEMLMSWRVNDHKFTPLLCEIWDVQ
Sequence of Nuclear receptor subfamily 1 group I member 3 (Homo sapiens) (Q14994 whole entry, looked up, the tested form may be a part): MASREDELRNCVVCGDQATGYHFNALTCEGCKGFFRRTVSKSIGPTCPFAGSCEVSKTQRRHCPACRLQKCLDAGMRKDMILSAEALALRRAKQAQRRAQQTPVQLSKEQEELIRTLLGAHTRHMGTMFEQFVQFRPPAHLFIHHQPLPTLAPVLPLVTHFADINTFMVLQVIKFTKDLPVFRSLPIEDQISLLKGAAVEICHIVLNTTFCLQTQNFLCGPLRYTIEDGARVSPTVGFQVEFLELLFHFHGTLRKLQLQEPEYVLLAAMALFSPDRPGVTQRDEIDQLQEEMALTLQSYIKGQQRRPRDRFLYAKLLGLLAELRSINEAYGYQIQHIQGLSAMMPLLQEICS
Sequence of Glucocorticoid receptor (Homo sapiens) (P04150 whole entry, looked up, the tested form may be a part): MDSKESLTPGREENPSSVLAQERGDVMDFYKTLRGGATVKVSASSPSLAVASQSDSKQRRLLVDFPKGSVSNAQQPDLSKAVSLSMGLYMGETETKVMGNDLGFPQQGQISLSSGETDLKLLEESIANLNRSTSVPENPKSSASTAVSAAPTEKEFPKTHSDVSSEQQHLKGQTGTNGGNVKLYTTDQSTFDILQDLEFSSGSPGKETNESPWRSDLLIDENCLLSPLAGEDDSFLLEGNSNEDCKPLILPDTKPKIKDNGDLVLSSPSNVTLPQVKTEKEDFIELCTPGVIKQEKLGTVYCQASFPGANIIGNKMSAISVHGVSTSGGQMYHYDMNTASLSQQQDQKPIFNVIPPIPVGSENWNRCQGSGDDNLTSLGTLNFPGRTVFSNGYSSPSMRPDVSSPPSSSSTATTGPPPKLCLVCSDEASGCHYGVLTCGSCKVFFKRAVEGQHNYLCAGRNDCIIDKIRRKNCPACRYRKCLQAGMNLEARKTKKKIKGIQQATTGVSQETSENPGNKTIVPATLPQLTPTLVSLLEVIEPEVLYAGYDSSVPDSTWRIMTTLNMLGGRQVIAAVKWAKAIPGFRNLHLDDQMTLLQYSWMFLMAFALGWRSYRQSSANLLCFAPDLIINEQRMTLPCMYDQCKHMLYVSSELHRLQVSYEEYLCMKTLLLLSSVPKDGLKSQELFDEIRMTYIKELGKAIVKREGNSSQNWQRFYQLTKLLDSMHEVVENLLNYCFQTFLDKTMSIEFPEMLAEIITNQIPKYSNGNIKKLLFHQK

CCOC(=O)c1ccc(N(C)C)cc1
active: [3] 65.8 µM
inactive: [1] | [2] | [4] | [5] | [6] | [7] | [8] | [9] | [10] | [11] | [12] | [13]

C1CN(SSN2CCOCC2)CCO1
inactive: [1] | [2] | [3] | [5] | [14] | [6] | [15] | [16] | [10] | [11] | [12] | [13]

CC1=Nc2ccc3ccccc3c2C1(C)C
active: [3] 2.97 µM | [5] 17.1 µM
inactive: [1] | [2] | [14] | [6] | [15] | [17] | [18] | [19] | [8] | [9] | [10] | [11] | [13]

CC(C)(C)c1ccc(OC(=O)c2ccccc2O)cc1
active: [5] 6.14 µM
inactive: [1] | [2] | [3] | [4] | [6] | [18] | [8] | [20] | [11] | [12] | [13]

Cc1ccc(C(C)(C)C)cc1
inactive: [1] | [2] | [3] | [4] | [6] | [15] | [8] | [20] | [10] | [11] | [12] | [13]

CCCCCCC1(C)CCC(=O)O1 (stereo not drawn)
inactive: [1] | [2] | [3] | [4] | [5] | [6] | [9] | [20] | [10] | [12] | [13]

O=c1n(CCO)c(=O)n(CCO)c(=O)n1CCO
inactive: [1] | [2] | [3] | [4] | [6] | [15] | [17] | [18] | [19] | [9] | [10] | [12] | [13]

CCN(Cc1cccc(S(=O)(=O)O)c1)c1ccc(C(=C2C=CC(=[N+](CC)Cc3cccc(S(=O)(=O)[O-])c3)C=C2)c2ccccc2)cc1
active: [2] 37.4 µM
inactive: [1] | [3] | [4] | [5] | [6] | [17] | [8] | [9] | [20] | [10] | [11] | [13]

CN(C)CCCN(C)C
inactive: [1] | [2] | [3] | [5] | [6] | [15] | [17] | [7] | [19] | [8] | [20] | [12] | [13]

CNC(=S)NN
inactive: [1] | [2] | [3] | [5] | [6] | [15] | [17] | [7] | [19] | [8] | [10] | [11] | [12] | [13]
